What all share (test): NCI-60 one-dose screen, 48 h (100 = growth as untreated, 0 = no growth, -100 = all killed)
What all share (conditions): 10 µM

Experiment [1] has as its system SK-MEL-2 melanoma.
For experiment [2], the system named is SN12C renal.
The test system of experiment [3] is UO-31 renal.
Experiment [4] has as its system TK-10 renal.
The subject of experiment [5] is ACHN renal.
For experiment [6], the system named is CAKI-1 renal.
Experiment [7] relates to A498 renal.
Experiment [8] has as its system CCRF-CEM leukemia.
In experiment [9] the test system is MOLT-4 leukemia.

The structures appear in SMILES notation. Compounds without any hit were thinned out: in the full panel of roughly 83,000, 20% have a hit.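 The test compound was applied at a single concentration to cells in 96-well plates for 48 hours, and percent growth was recorded.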 A number with no mark means an inactive call. Active and inactive are the calls of the source. The calls were made as follows: active = growth percent below 10; inactive = the rest.

With `COc1cc(-c2nc3ccc(C)cc3[nH]2)ccc1OCC(=O)N=Nc1c(O)[nH]c2ccccc12`, the growth in experiment [1] was -52.9% (active); in experiment [2], -61.8% (active); in [3], 95.9%; in [4], 10.3%; in experiment [5] it was 14%; in experiment [6] it was -46.3% (active). Further, the values for the growth in [7], in experiment [8] and in experiment [9] were 75.5%, -50% (active) and -65% (active), respectively.
With `COc1ccccc1S(=O)(=O)Nc1ccc2c(c1)CN(C)C(=O)N2`, the growth in [1] was 47.6%; in [2], 53.2%; in experiment [3], 10.2%; in experiment [4], 17.3%; in [5] it was 34.7%; in [6] it was 21.2%. The growth in [7] is -2.92% (active); in [8], 48.9%; in experiment [9], 38.4%.
For the molecule `N=C(N)c1ccc(-c2ccc(-c3cccs3)s2)nc1`, the growth in experiment [1] is 97.8%; in experiment [2], 60.9%; in experiment [3] it was 2.6% (active); in [4], 47.3%; in [5], 56.7%; in [6] it was 34.2%. The figures for the growth in [7], in [8] and in experiment [9] were -25.6% (active), 31.6% and 17.3%, respectively.
As for `COc1cccc(-c2nnc(COc3ccc(-c4nc5ccc(C)cc5[nH]4)cc3OC)o2)c1`, the growth in [1] was 98.8%; in experiment [2], 72.6%; in experiment [3] it was 88.2%; in [4], 102%; in experiment [5], 25.9%; in experiment [6], 94.4%. Further, the growth in experiment [7] was 71.3%; in experiment [8], 2.49% (active); in experiment [9] it was 25.6%.
As to `COc1cccc2c1O/C(=C\c1ccc([N+](=O)[O-])s1)C2=O`, the growth is 43.3% in [1]; 70.1% in experiment [2]; -0.107% (active) in experiment [3]; 73.6% in experiment [4]; 67.5% in [5]; 90.9% in experiment [6]. The values for the growth in experiment [7], in [8] and in experiment [9] were 109%, 43.6% and 75.5%, respectively.
For `COc1cccc2c1O/C(=C\c1ncc([N+](=O)[O-])n1C)C2=O`, the growth in experiment [1] was -51.5% (active); in experiment [2], -54.2% (active); in experiment [3] it was -34.7% (active); in experiment [4], -33.7% (active); in experiment [5] it was 7.42% (active); in [6], -26.5% (active). The values for the growth in [7], in [8] and in [9] were -33.4% (active), 8.19% (active) and -1.08% (active), respectively.
Regarding `CCCOCC(O)CNCCN` (stereo unspecified), the growth is 116% in experiment [1]; 92.8% in [2]; 87.8% in experiment [3]; 102% in experiment [4]; 95.4% in experiment [5]; 92.5% in [6]. Further, the values for the growth in experiment [7], in [8] and in experiment [9] were 89%, 97.6% and 115%, respectively.
On to `COc1ccc(-c2nsc3c2NC(=O)CC3c2ccc(Cl)cc2)cc1` (stereo unspecified), for which the growth in experiment [1] was 77.2%; in experiment [2] it was 83.8%; in [3], 62.8%; in [4], 83.9%; in [5], 82.7%; in experiment [6], 80.2%. The growth was 83.3% in experiment [7], 74.4% in experiment [8] and 66.9% in [9].
As to `C=CCOc1ccc2c(c1)CC=C1[C@@H]2CC[C@]2(C)C(=O)/C(=N/O)C[C@@H]12`, the growth in experiment [1] was 106%; in experiment [2], 88.3%; in [3], 86%; in [4], 72.3%; in [5] it was 55.4%; in experiment [6] it was 50.4%. Further, the growth in experiment [7] is 96.6%; in experiment [8], 30.9%; in [9], 46%.
Regarding `COc1ccc(-n2nnc3c(sc4ccccc43)c2=O)cc1`, the growth in [1] was 77.1%; in [2], 61.9%; in experiment [3], 1.83% (active); in experiment [4] it was 8.22% (active); in experiment [5] it was -22.3% (active); in experiment [6], 36.6%. Also, the growth in [7] is -2.38% (active); in [8], 89.9%; in [9], 99.5%.
Take `COc1ccc(C2CC(c3ccc(-c4ccccc4)cc3)=NN2c2ccc(S(N)(=O)=O)cc2)cc1` (stereo unspecified): the growth is 90.3% in [1]; 52.6% in [2]; 50% in [3]; 65.4% in [4]; 74.7% in experiment [5]; 45.2% in experiment [6]. The growth in [7] is 98%; in [8], 51.7%; in experiment [9] it was 54.8%.
With `COc1cc(-c2cc(-c3cc(OC)c(OC)c(OC)c3)nc3nc(N)[nH]c(=O)c23)ccc1Oc1ccnc2cc(Cl)ccc12`, the growth in [1] was 29.2%; in experiment [2] it was 31.3%; in [3] it was 46.3%; in [4], 92.9%; in experiment [5], 48.4%; in [6], 38.7%. Moreover, the growth in [7] is 84.9%; in experiment [8], 18.2%; in [9], 17.7%.
As for `Cc1ccccc1[P+](Cc1ccccc1)(c1ccccc1)c1ccccc1`, the growth was -23.1% (active) in experiment [1]; 29.9% in [2]; 67.8% in experiment [3]; 21.4% in experiment [4]; 75.6% in experiment [5]; 86.8% in experiment [6]. Besides, the growth in experiment [7] was 37%; in experiment [8], 19.3%; in experiment [9], 19.3%.
Turning to `Fc1ccc(Nc2ccnc(N3CCN(c4ccnc5cc(Cl)ccc45)CC3)n2)cc1`, the growth in [1] was 60.3%; in experiment [2] it was 49%; in experiment [3], 7.09% (active); in [4], 30.5%; in experiment [5] it was 38.7%; in experiment [6], 41.9%. The growth in experiment [7] was 22.7%; in experiment [8], 40.1%; in experiment [9], 13%.
In the case of `COc1ccc(-c2cc(/C=C/C(=O)c3ccc(N)cc3)[nH]n2)cc1OC`, the growth in experiment [1] was 80.8%; in [2], 35.1%; in experiment [3] it was 27.3%; in experiment [4] it was 39.3%; in experiment [5], 50.5%; in experiment [6], 31%. For the same molecule, the growth in experiment [7] was 52.8%; in [8], 7.41% (active); in [9] it was 7.23% (active).
For `CCOc1nc(-c2ccccc2)cc2c(O)c(C(=O)N/N=C/c3ccc(OC)cc3)[nH]c(=O)c12`, the growth in [1] is 98.5%; in [2], 114%; in experiment [3], 66.8%; in [4], 120%; in [5] it was 100%; in experiment [6], 92.5%. Also, the growth was 132% in [7], 91.8% in [8] and 63% in experiment [9].
As to `COc1cccc2c1C(=O)c1c(O)c3c(c(O)c1C2=O)C[C@@](O)(C(=O)COC(=O)c1ccccc1)C[C@@H]3OC1CC(N)C(O)C(C)O1` (stereo partly specified), the growth in experiment [1] was -92% (active); in experiment [2], -86% (active); in [3] it was -93.1% (active); in experiment [4] it was -79.8% (active); in experiment [5] it was -95.6% (active); in experiment [6], -89.3% (active). Besides, the figures for the growth in [7], in experiment [8] and in experiment [9] were -66.2% (active), -54% (active) and -66% (active), respectively.
Consider `Oc1cc(O)c(Br)cc1Br`, for which the growth in experiment [1] is 96.6%; in [2] it was 101%; in [3], 85.2%; in [4], 94.3%; in [5], 103%; in experiment [6], 95.9%. The growth is 96.7% in experiment [7], 95.4% in experiment [8] and 93.1% in experiment [9].
For `CCN1CCN(c2nc(NNC(=O)c3cccc(OC)c3)nc(N3CCN(C(c4ccccc4)c4ccccc4)CC3)n2)CC1`, the growth was 75% in experiment [1]; 61% in experiment [2]; 27.5% in experiment [3]; 79.7% in [4]; 56.1% in [5]; 42.2% in experiment [6]. Further, the growth was 75.3% in [7], 48.9% in [8] and 23.8% in [9].
Turning to `O=C(Nc1cccc(C(F)(F)F)c1)C(Cl)Cl`, the growth in experiment [1] is 97.4%; in experiment [2] it was 105%; in experiment [3], 80.6%; in experiment [4] it was 108%; in [5] it was 103%; in experiment [6], 105%. Besides, the growth was 101% in experiment [7], 98.8% in experiment [8] and 98.4% in [9].
For the molecule `COc1ccc(C2C=C(c3ccc(Cl)cc3)N=C3SC=CN32)c(Br)c1` (stereo unspecified), the growth is 85.3% in experiment [1]; 67.6% in experiment [2]; 84.3% in experiment [3]; 83.5% in experiment [4]; 67.7% in experiment [5]; 54.1% in experiment [6]. For the same molecule, the values for the growth in experiment [7], in experiment [8] and in experiment [9] were 89.7%, 71.7% and 53.1%, respectively.
As for `CC(C)OCc1cc(CN2CCN(c3cccc(Cl)c3)CC2)c(O)c2ncccc12`, the growth in [1] was -59.1% (active); in experiment [2] it was -4.06% (active); in [3], -6.8% (active); in experiment [4] it was 5.04% (active); in [5] it was 10.1%; in experiment [6], -49.9% (active). For the same molecule, the growth in experiment [7] was -62.7% (active); in experiment [8], -13.4% (active); in [9], -48.6% (active).
Turning to `COC(=O)c1c(C)nc(Nc2nc3ccccc3s2)nc1-c1ccc(Cl)cc1Cl`, the growth is 120% in experiment [1]; 99.8% in experiment [2]; 81.2% in experiment [3]; 120% in [4]; 96.7% in [5]; 99.6% in experiment [6]. In addition, the growth in experiment [7] was 100%; in experiment [8], 95%; in experiment [9], 84.7%.
Turning to `C[C@@H]1N=C(c2ccc(Br)cc2)Nc2nc3ccccn3c2C1=O`, the growth is 47.4% in [1]; 91.8% in [2]; 62% in experiment [3]; 110% in [4]; 69.2% in [5]; 44.1% in [6]. In addition, the growth in experiment [7] was 69.9%; in [8], 79.4%; in experiment [9] it was 57.5%.
For the molecule `Cc1ccc(/C(CS(=O)(=O)c2ccc(C)cc2)=N\O)cc1`, the growth in experiment [1] is 104%; in experiment [2] it was 89.3%; in [3] it was 93%; in [4], 82.7%; in experiment [5] it was 91.7%; in [6], 92.4%. Moreover, the growth in experiment [7] is 92.2%; in experiment [8] it was 86.7%; in [9], 102%.
As for `COc1ccc(C2C=C(c3ccc(Cl)c(Cl)c3)N=C3SC(C)=CN32)cc1` (stereo unspecified), the growth in [1] is 94.8%; in [2] it was 99.6%; in experiment [3], 77.5%; in [4] it was 92.8%; in experiment [5] it was 103%; in experiment [6], 95.7%. Moreover, the growth in experiment [7] is 91%; in experiment [8], 82.8%; in experiment [9], 79.5%.
With `CCCCCCCCCCCCCCCC(=O)N1CCN(C)CC1`, the growth in [1] was 86.5%; in [2] it was 74.6%; in [3], 40.5%; in [4], 73.8%; in experiment [5] it was 81.8%; in [6] it was 69.9%. Besides, the growth is 92.3% in experiment [7], 34.9% in experiment [8] and 61.4% in experiment [9].
In the case of `C=CCOc1ccc2c(c1)CC[C@@H]1[C@@H]2CC[C@]2(C)C(=O)/C(=N/O)C[C@@H]12`, the growth was 54.6% in experiment [1]; 39.3% in experiment [2]; 27.6% in experiment [3]; 9.46% (active) in experiment [4]; 30.4% in experiment [5]; 10.7% in experiment [6]. The results for the growth in experiment [7], in experiment [8] and in experiment [9] were 50.2%, 6.37% (active) and -31.7% (active), respectively.
Take `Cc1nn2c(/C=C3/C(=O)Nc4ccc(Cl)cc43)c(-c3ccccc3)nc2s1`: the growth is 32.7% in experiment [1]; 52.7% in experiment [2]; 29.6% in [3]; 6.61% (active) in [4]; 30.1% in experiment [5]; 53.4% in experiment [6]. The results for the growth in experiment [7], in [8] and in experiment [9] were 43.8%, 50.7% and 57.2%, respectively.
